Source: PubChem BioAssay
A selection: hits, their analogues and other compounds. The true share with any hit is near 8.9%.
mHtt clearance – clearance of mutant huntingtin inclusions, primary screen, imaging, HeLa Exon1htt(103Q)mCFP, confocal imaging; aggregate imaging; zero = plate's median compound well; inhibition, % at 1.5 µM; 47,000 tested, 0.42% active;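 active = inhibition of aggregate fluorescence above about 70%, also judged a hit by eye on the cell image, limit read from the data, passing the limit was not always enough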;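 note: cells exposed to compound for three days before fixation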
M1 ag – M1 muscarinic receptor agonists, primary screen, CHO-M1 cells, Fluo-4 calcium, agonist mode; Muscarinic acetylcholine receptor M1; Fluo-4 calcium fluorescence; active compounds read high; B-score at 10 µM; 64,000 tested, 3% active;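 active = fluorescence rise, raw or as B-score row- and column-corrected plate score, outside the 99.7% band of its plate's samples, either direction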
M1 antagonist – antagonists of rat M1 muscarinic receptor. Muscarinic acetylcholine receptor M1 (Rattus norvegicus), P08482. CHO-M1 cells, Fluo-4 calcium, ACh EC80 antagonist mode; active compounds read low. B-score at 10 µM. 64,000 tested, 3.4% active;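 active = calcium fluorescence response, raw or row-and-column corrected B-score, differing from the plate sample mean either way at a set confidence level, mostly lower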
D1 mod – D1 CRE-luciferase signal change, two-sided – cell-based, HEK293 D1, dopamine EC30, D1 allosteric modulator project, primary screen; D(1A) dopamine receptor (Homo sapiens), P21728; dopamine EC30 potentiation; actives deviate in either direction; B-score at 10 µM; 58,000 tested, 5.9% active; AID 641, 2007;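 active = luminescence count or its row- and column-corrected plate score outside the 99.7% band of the plate's sample wells, on either side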
WNV protease inh – inhibitors of WNV NS2B-NS3 protease, primary screen, biochemical, fluorogenic substrate | z-score (concentration not given with the values) | Genome polyprotein (West Nile virus), P06935 | AID 577, 2007 | fluorogenic substrate Ex360/Em465; active compounds read low | 65,000 tested, 0.18% active; in the data active = z-score below about -3
Target sequence (P06935 1371-1501 limits assumed): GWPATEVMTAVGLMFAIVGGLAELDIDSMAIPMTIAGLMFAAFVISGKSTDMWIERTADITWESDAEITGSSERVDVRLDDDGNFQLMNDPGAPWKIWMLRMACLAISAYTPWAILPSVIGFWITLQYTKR
Target sequence (P06935 1502-1679 limits assumed): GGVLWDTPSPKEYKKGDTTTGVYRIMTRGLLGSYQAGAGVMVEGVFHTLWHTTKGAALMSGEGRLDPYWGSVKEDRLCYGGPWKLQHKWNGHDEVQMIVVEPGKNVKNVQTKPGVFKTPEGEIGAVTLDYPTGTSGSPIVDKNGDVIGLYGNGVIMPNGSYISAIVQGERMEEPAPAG
M1 antag conf – rat M1 muscarinic receptor antagonists, confirmation, CHO cells, Fluo-4 calcium, duplicate; ACh EC80 antagonism; active compounds read low; shares compounds with M1 antagonist; calcium response (max-min fluorescence) at 10 µM; 1,700 tested, 43% active;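 active = calcium response below the same-plate mean of wells given acetylcholine alone at its 80%-effect dose, minus 3 SD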;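 note: raw fluorescence intensity difference in arbitrary instrument units and not normalized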
mGluR4 antag – human mGluR4 response to M1 antagonist hits, M1 allosteric modulator project, cell-based, antagonist mode, secondary assay 1 | CHO-mGluR4 calcium flux, Fluo-4 fluorescence, glutamate EC80; active compounds read low | 1,700 tested, 0.9% active | AID 678, 2007 | fluorescence response (max-min) at 10 µM | shares compounds with M1 antagonist;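 active = fluorescence response below the plate's average for near-maximal glutamate wells, less 3 SD of those wells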;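 note: raw unnormalized fluorescence span taken in the window right after glutamate addition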
* = called active by the depositor; . = no result shown.

SMILES	mHtt clearance	M1 ag	M1 antagonist	D1 mod	WNV protease inh	M1 antag conf	mGluR4 antag
CCC(C)Oc1ccccc1C1CC(=O)NC2=C1C(=O)CCC2 (stereo not given)	16	-1.4	-0.21	0.4	-0.86	.	.
COc1cc(-c2nnc3sc(-c4ccccn4)nn23)cc(OC)c1OC	.	1.4	0.15	0	2	.	.
CCc1nc2scc(-c3cccs3)c2c(=O)o1	-5	.	.	.	.	.	.
COCCNC(=O)C(c1cccs1)N(C(=O)Cn1nnc2ccccc21)c1cccc(C)c1 (stereo not given)	70	-0.47	-18*	0.084	-1.1	679	234
Cc1csc(Sc2nc3c(c(=O)[nH]c(=O)n3C)n2Cc2ccccc2Cl)n1	.	-0.19	-0.0035	2.3	0.93	.	.
Cc1ccc(Cc2cnc(NC(=O)c3ccco3)s2)cc1	26	.	.	.	.	.	.
Cc1[nH]c2c(ccc3ccccc32)c1C1C(CCN)C1(C)C (stereo not given)	-6	.	.	.	.	.	.
COc1cc(NC(=O)c2cccs2)cc(OC)c1	.	-0.54	-3.4*	-0.045	0.85	658	331
Cc1sc(NC(=O)CSc2nnc(COc3ccc(Cl)cc3)n2C)c(C#N)c1C	-20	-0.25	0.37	-1.1	0.53	.	.
CCCC(=O)Nc1cccc(NC(=O)c2ccc3c(c2)OCO3)c1	.	0.28	0.14	-1.2	1.8	.	.
Cc1noc(C)c1S(=O)(=O)N1CCC(C(=O)N2CCN(c3ccc(F)cc3)CC2)CC1	.	0.036	-1.9*	-0.038	0.35	552	191
O=C(Cc1coc2ccc3ccccc3c12)N1CCN(c2ncccn2)CC1	-3	-0.76	-3.3*	0.57	-0.76	589	240
CN1CCN(C(=O)c2ccc(COc3ccc(Cl)cc3Cl)cc2)CC1	-34	-1.2	-2.7*	-3.4	-1.3	529	228
N#Cc1cccc(NC(=O)NCCc2c[nH]c3ccccc23)c1	.	-0.57	-0.014	-3	-1.9	.	.
COc1cc2c(cc1OC)CN(C(=O)c1ccc(OC)c(S(=O)(=O)N3CCOCC3)c1)CC2	-2	-0.73	-0.84*	1.9	0.07	586	239
O=C(NCCN1CCOCC1)c1cc2sccc2n1Cc1ccc(Cl)cc1	.	-0.26	-4.5*	.	0.67	349*	239
O=C(NCCN1CCOCC1)C1CCN(c2nc3ccccc3o2)CC1	.	0.17	-2.2*	1	1	458*	244
COc1ccc(-c2noc(CSc3nc(N)c(-c4ccccc4)c(=O)[nH]3)n2)cc1	-49	0.93	-3.4*	2.6	-0.87	628	290
COc1ccc(-n2nc3c(c2NC(=O)c2c(F)cccc2Cl)CS(=O)C3)cc1 (stereo not given)	6	0.99	-0.038	-0.37	-0.06	.	.
COc1ccc(Cc2nc3ccc(S(N)(=O)=O)cc3[nH]2)cc1OC	-31	0.42	-2.9*	-0.11	0.57	580	225
O=C(NCc1ccccn1)C1CCN(S(=O)(=O)N2CCCC2)CC1	.	0.65	-1.1	.	-0.21	.	.
C=CCn1c(SCC(=O)N2CCCC2)nc2scc(-c3cccs3)c2c1=O	2	.	.	.	.	.	.
CCc1oc2ccccc2c1C(=O)CCN1CCCCC1	.	0.19	-7.1*	-1.1	0.08	196*	235
Cc1ccccc1N1CCN(C(=O)CN2C(=O)c3ccccc3C2=O)CC1	.	-1.6	0.24	0.28	0.95	.	.
Cc1cccc(N2C(=O)CC(N3CCC(c4nc5ccccc5[nH]4)CC3)C2=O)c1 (stereo not given)	19	.	.	.	.	.	.
SMILES	mHtt clearance	M1 ag	M1 antagonist	D1 mod	WNV protease inh	M1 antag conf	mGluR4 antag
Cc1ccc2nc(-c3ccc4c(c3)OCCO4)cc(C(=O)O)c2c1	4	0.73	0.4	-1.9	-0.19	.	.
O=C(NC1CCS(=O)(=O)C1)C1CCCCN1S(=O)(=O)c1ccc(Cl)cc1 (stereo not given)	.	0.31	-3.4*	-0.31	-0.0091	584	249
CCCCS/C(=C(/C#N)C(N)=O)c1cc2c([nH]1)CCCC2	.	0.18	-6*	0.39	-0.71	140*	267
CCOC(=O)C1=C(C)NC(SCC(=O)Nc2nc(C)cs2)=C(C#N)C1c1cccs1 (stereo not given)	.	0.014	0.036	-1.9	-0.02	.	.
Cc1cc2ccccc2c(=O)n1CC(=O)N(C)c1ccc(F)cc1	.	-0.67	-0.23	-0.068	-0.33	.	.
CCCCNCCCOc1cccc(Cl)c1	.	-2.8*	-4.6*	.	2	483	219
COC(=O)c1ccc(NC(=O)CCN2CCCCC2)cc1	.	0.071	-1.3*	-0.62	-0.52	553*	264
CCc1nc(SCC(=O)N2CCN(c3ccccc3)CC2)c2c(=O)n(C)c(=O)n(C)c2n1	.	0.82	-1.3	-0.085	-0.06	.	.
COC(=O)c1c(NC(=O)CSc2nnc(Cn3nnc4ccccc43)n2C)sc(C)c1C	.	1.3	-2.4*	-0.053	0.43	430*	255
O=C(NCCN1CCCCCC1)C1CCC(CNS(=O)(=O)c2cccc3cccnc23)CC1 (stereo not given)	.	-0.18	-2*	0.67	1.5	521	244
Cc1ccc2nc3c(cc(C(=O)NCc4cccnc4)c(=N)n3C(C)C)c(=O)n2c1	.	0.71	-0.014	-0.37	2.3	.	.
O=C(OCCCN1CCCC1)C1(c2ccccc2)CCCC1	.	0.039	-18*	-0.28	0.61	27*	261
CCCn1c(=O)c(C(=O)Nc2ccccc2C(=O)OCC)c(O)c2ccccc21	.	-0.31	0.12	-0.68	-0.26	.	.
Clc1ccc(C2=CSC3=NCCN23)cc1Cl	-11	-0.22	-2.2*	-0.5	0.62	535	241
CC(C)CCN(C)C1CCN(S(=O)(=O)c2cccc(C(F)(F)F)c2)CC1	.	-0.11	-9*	0.066	-0.07	215*	214
O=C(Nc1ccc(Cl)c(Cl)c1)N(CCCN1CCOCC1)Cc1cccs1	8	.	.	.	.	.	.
COc1ccc(OCCC(=O)Nc2cc(C)on2)cc1	-33	-0.03	0.68	-0.06	-0.86	.	.
Cc1cccc(NC(=O)CCc2c(C)nc3ncnn3c2C)n1	-39	.	.	.	.	.	.
Cc1cccc(Cn2c(Sc3nc(C)cs3)nc3c2c(=O)[nH]c(=O)n3C)c1	31	-0.64	-7.1*	2	-1.2	524*	276
CCCCCC(=O)Nc1ccc(N2CCN(CC)CC2)c(Cl)c1	.	0.38	-11*	-4.6*	0.48	46*	259
CN1C(=O)/C(=C/c2cc(N=Nc3ccccc3)ccc2O)SC1=S	-8	.	.	.	.	.	.
CC(C)CCn1c(NCCN(C)C)nc2c1c(=O)[nH]c(=O)n2C	22	0.074	-4*	0.051	0.47	601	274
